According to article PMC5540273 (PLoS ONE, 2017):

Columns and labels:
Settings in all cases: concentration: 1 μM, replicates: in singlicate; n = 1
[1] = system: AAK1
[2] = system: ABL1-nonphosphorylated
[3] = system: ABL1-phosphorylated
[4] = system: ABL2
[5] = system: ACVR1B
[6] = system: ACVR1
[7] = system: ACVR2A
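Further: KINOMEscan kinase panel screen.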

Cc1ccccc1-n1cnc2c(N)ncnc21 [SKF-97510]
%Inh [1]: 1% | %Inh [2]: 100% | %Inh [3]: 3% | %Inh [4]: 0% | %Inh [5]: 0% | %Inh [6]: 10% | %Inh [7]: 0%

COc1cc(Nc2nccc(N3CCC(NC(=O)Nc4cc(C)ccc4C)C3)n2)cc(OC)c1OC (centres unmarked) [GSK1379762]
%Inh [1]: 46% | %Inh [2]: 0% | %Inh [3]: 0% | %Inh [4]: 22% | %Inh [5]: 0% | %Inh [6]: 12% | %Inh [7]: 0%

CN1C(=O)C(Nc2ccc(Cl)c(C(=O)O)c2)=C(c2ccc(Cl)cc2)C1=O [SB-404290]
%Inh [1]: 100% | %Inh [2]: 21% | %Inh [3]: 0% | %Inh [4]: 19% | %Inh [5]: 4% | %Inh [6]: 12% | %Inh [7]: 0%

Fc1cc(Cl)ccc1Nc1ccnc2cc(-c3ccc(CN4CCCCC4)o3)ccc12 [GW560116]
%Inh [1]: 1% | %Inh [2]: 47% | %Inh [3]: 49% | %Inh [4]: 14% | %Inh [5]: 0% | %Inh [6]: 5% | %Inh [7]: 0%

O=C(Nc1n[nH]c2nc(-c3nccs3)c(Br)cc12)C1CC1 [SB-742251]
%Inh [1]: 15% | %Inh [2]: 0% | %Inh [3]: 22% | %Inh [4]: 7% | %Inh [5]: 0% | %Inh [6]: 6% | %Inh [7]: 0%

Cc1cccc(-c2nc(Nc3ccc4[nH]ncc4c3)c3ccccc3n2)n1 [GW857175]
%Inh [1]: 0% | %Inh [2]: 19% | %Inh [3]: 14% | %Inh [4]: 3% | %Inh [5]: 100% | %Inh [6]: 0% | %Inh [7]: 0%

Fc1cccc(COc2nnc(-c3ccc4c(c3)CCO4)o2)c1
%Inh [1]: 26% | %Inh [2]: 25% | %Inh [3]: 0% | %Inh [4]: 22% | %Inh [5]: 0% | %Inh [6]: 0% | %Inh [7]: 0%

COc1ccc2nc(-c3cccc(C)n3)nc(Nc3ccncc3)c2c1 [GSK204919]
%Inh [1]: 0% | %Inh [2]: 0% | %Inh [3]: 0% | %Inh [4]: 12% | %Inh [6]: 0% | %Inh [7]: 0%

COc1ccc(Nc2nccc(-c3cccc(NC(=O)c4cc5cc(F)ccc5[nH]4)c3)n2)cc1 [GSK1229782]
%Inh [1]: 47% | %Inh [2]: 85% | %Inh [3]: 78% | %Inh [4]: 53% | %Inh [5]: 0% | %Inh [6]: 9% | %Inh [7]: 13%

O=S(=O)(c1ccc(-c2ccnc3[nH]ccc23)cc1)N1CCCC1 [GSK846226]
%Inh [1]: 60% | %Inh [2]: 0% | %Inh [3]: 0% | %Inh [4]: 0% | %Inh [5]: 0% | %Inh [6]: 24% | %Inh [7]: 0%

O=C(Nc1n[nH]c2nc(-c3nccs3)c(Br)cc12)C1CCCC1 [SB-742609]
%Inh [1]: 15% | %Inh [2]: 7% | %Inh [3]: 1% | %Inh [4]: 25% | %Inh [5]: 0% | %Inh [6]: 7% | %Inh [7]: 0%

COc1cccc(NC(=O)NC2CCN(c3ccnc(Nc4ccc(F)cc4)n3)C2)c1 (centres unmarked) [GSK1379721]
%Inh [1]: 5% | %Inh [2]: 0% | %Inh [3]: 0% | %Inh [4]: 0% | %Inh [5]: 0% | %Inh [6]: 0% | %Inh [7]: 100%

Cc1nnc(-c2ccc3occ(-c4ccc(S(C)=O)cc4)c3c2)[nH]1 (centres unmarked)
%Inh [1]: 25% | %Inh [2]: 17% | %Inh [3]: 0% | %Inh [4]: 7% | %Inh [5]: 0% | %Inh [6]: 0% | %Inh [7]: 23%

COc1cc2ncn(-c3cc(OCC4CCCO4)c(C(N)=O)s3)c2cc1OC (centres unmarked) [GSK204607]
%Inh [1]: 17% | %Inh [2]: 0% | %Inh [3]: 0% | %Inh [4]: 0% | %Inh [5]: 0% | %Inh [6]: 46% | %Inh [7]: 0%

Cn1ccc2ncnc(Oc3ccc(Nc4nc5ccccc5[nH]4)cc3)c21
%Inh [1]: 21% | %Inh [2]: 45% | %Inh [3]: 2% | %Inh [4]: 4% | %Inh [5]: 0% | %Inh [6]: 0% | %Inh [7]: 10%

CS(=O)(=O)c1ccc(-c2c(-c3ncn[nH]3)sc(N3CCOCC3)c2C#N)cc1
%Inh [1]: 18% | %Inh [2]: 30% | %Inh [3]: 13% | %Inh [4]: 7% | %Inh [5]: 14% | %Inh [6]: 0% | %Inh [7]: 0%

NC(=O)c1nnc2ccccc2c1N
%Inh [1]: 35% | %Inh [2]: 25% | %Inh [3]: 6% | %Inh [4]: 65% | %Inh [5]: 0% | %Inh [6]: 0% | %Inh [7]: 22%

O=C(Nc1ccccc1)Nc1cccc(Oc2ccc3nccn3n2)c1
%Inh [1]: 0% | %Inh [2]: 89% | %Inh [3]: 6% | %Inh [4]: 31% | %Inh [5]: 0% | %Inh [6]: 0% | %Inh [7]: 0%

Cc1c(Cn2ccn3c(=O)cc(N4CCOCC4)nc23)cccc1C(F)(F)F [GSK2289044]
%Inh [1]: 16% | %Inh [2]: 0% | %Inh [3]: 0% | %Inh [4]: 0% | %Inh [5]: 0% | %Inh [6]: 3% | %Inh [7]: 0%

Cc1csc(-c2nc(Nc3ccncc3)c3ccccc3n2)n1 [GW869640]
%Inh [1]: 31% | %Inh [2]: 31% | %Inh [3]: 15% | %Inh [4]: 7% | %Inh [5]: 94.7% | %Inh [6]: 0% | %Inh [7]: 3%

COc1ccc(Nc2nccc(NCCNC(=O)Nc3ccccc3F)n2)cc1 [GSK1379901]
%Inh [1]: 80% | %Inh [2]: 0% | %Inh [3]: 1% | %Inh [4]: 0% | %Inh [5]: 0% | %Inh [6]: 21% | %Inh [7]: 0%

Cn1cncc1-c1ccc2ncnc(Nc3ccc(OCc4ccccc4)cc3)c2c1 [GW320571]
%Inh [1]: 2% | %Inh [2]: 0% | %Inh [3]: 10% | %Inh [4]: 10% | %Inh [5]: 2% | %Inh [6]: 22% | %Inh [7]: 16%

Cc1cc(N2Cc3ccccc3C2)nc(Nc2ccc(S(=O)(=O)N3CCOCC3)cc2)n1.Cl [GSK1669917]
%Inh [1]: 1% | %Inh [2]: 0% | %Inh [3]: 0% | %Inh [4]: 0% | %Inh [5]: 0% | %Inh [6]: 2% | %Inh [7]: 0%

CC1=C(C(=O)Nc2cc3cn[nH]c3cc2F)C(c2ccc(C(F)(F)F)cc2)CC(=O)N1 (centres unmarked) [GSK429286]
%Inh [1]: 0% | %Inh [2]: 0% | %Inh [3]: 0% | %Inh [4]: 19% | %Inh [5]: 0% | %Inh [6]: 0% | %Inh [7]: 83%

Nc1nc(-c2nccs2)c(-c2ccnc3ccccc23)s1 [GW693542]
%Inh [1]: 8% | %Inh [2]: 0% | %Inh [3]: 6% | %Inh [4]: 15% | %Inh [5]: 14% | %Inh [6]: 10% | %Inh [7]: 0%

Cn1ccc2ncnc(Oc3cccc(C(=O)Nc4ccccc4)c3)c21
%Inh [1]: 22% | %Inh [2]: 0% | %Inh [3]: 0% | %Inh [4]: 0% | %Inh [5]: 1% | %Inh [6]: 100% | %Inh [7]: 0%

CCn1c(-c2ccccn2)nc2cnccc21 [SB-736398]
%Inh [1]: 0% | %Inh [2]: 0% | %Inh [3]: 4% | %Inh [4]: 0% | %Inh [5]: 0% | %Inh [6]: 18% | %Inh [7]: 0%

Cc1cc(-c2ccc3c(c2)CC[C@@H](N[C@@H](C)c2ccccc2)C3)cnc1N.Cl [GW412617]
%Inh [1]: 100% | %Inh [2]: 8% | %Inh [3]: 9% | %Inh [4]: 6% | %Inh [5]: 0% | %Inh [6]: 34% | %Inh [7]: 0%

O=c1cc(N2CCOCC2)nc2n(Cc3cccc(Cl)c3Cl)ccn12 [GSK2286295]
%Inh [1]: 6% | %Inh [2]: 0% | %Inh [3]: 0% | %Inh [4]: 3% | %Inh [5]: 0% | %Inh [6]: 0% | %Inh [7]: 0%

Cl.Oc1ccc(-c2nc(-c3ccccc3)[nH]c2-c2ccncc2)cc1 [SB-428218]
%Inh [1]: 7% | %Inh [2]: 72% | %Inh [3]: 56% | %Inh [4]: 30% | %Inh [5]: 0% | %Inh [6]: 7% | %Inh [7]: 0%

Cc1cc(NCC(c2ccccc2)c2ccccc2)nc(NCc2ccc(C(F)(F)F)cc2)n1 [GW497681]
%Inh [1]: 0% | %Inh [2]: 0% | %Inh [3]: 0% | %Inh [4]: 0% | %Inh [5]: 0% | %Inh [6]: 0% | %Inh [7]: 0%

Nc1ncnc2[nH]c(-c3ccccc3)nc12 [AH5015]
%Inh [1]: 0% | %Inh [2]: 7% | %Inh [3]: 44% | %Inh [4]: 19% | %Inh [5]: 0% | %Inh [6]: 37% | %Inh [7]: 7%

Cc1c(O)cccc1Nc1ccnc2ccc(C(F)(F)F)cc12.Cl [GW466413]
%Inh [1]: 0% | %Inh [2]: 42% | %Inh [3]: 70% | %Inh [4]: 43% | %Inh [5]: 0% | %Inh [6]: 73% | %Inh [7]: 13%
